Laboratory results as given in PubChem BioAssay AID1159580 (chemical genetic matrix, 2015).
Where “and” joins values, the source holds several entries; their conditions need not be identical. Equal entries are not always repeated. Out of some 5,500 compounds screened, about 2,000 (36%) were called active. Roughly 18% stayed inconclusive and do not appear here. No stated cut-off is given here; in the data, active means normalized growth mostly below about 0.91 (no sharp cut-off); inconclusive means no clear call, values can overlap the other calls; inactive means mostly above about 0.92. Some of the results follow.

Assay: chemical genetic growth profiling, strain panel (AID 1159580);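 further: tested at 20 µM; growth read once vehicle control cultures reached saturation at 30 °C; 1 = growth at the plate median or of vehicle wells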
Settings: growth OD
[1] = S. cerevisiae deletion strains, locus YAR019C, strain CDC15, stronger effect = lower value
[2] = S. cerevisiae deletion strains, locus YBL105C, strain PKC1, stronger effect = lower value
[3] = S. cerevisiae deletion strains, locus YBR135W, strain CKS1, stronger effect = lower value
[4] = S. cerevisiae deletion strains, locus YBR136W, strain MEC1, stronger effect = lower value
[5] = S. cerevisiae deletion strains, locus YBR160W, strain CDC28, stronger effect = lower value
[6] = S. cerevisiae deletion strains, locus YDL017W, strain CDC7, stronger effect = lower value
[7] = S. cerevisiae deletion strains, locus YDL028C, strain MPS1, stronger effect = lower value
[8] = S. cerevisiae deletion strains, locus YDL101C, strain DUN1, stronger effect = lower value
[9] = S. cerevisiae deletion strains, locus YDL108W, strain KIN28, stronger effect = lower value
[10] = S. cerevisiae deletion strains, locus YDL132W, strain cdc53, stronger effect = lower value
[11] = S. cerevisiae deletion strains, locus YDL214C, strain PRR2, stronger effect = lower value
[12] = S. cerevisiae deletion strains, locus YDR052C, strain DBF4, stronger effect = lower value
[13] = S. cerevisiae deletion strains, locus YDR054C, strain cdc34, stronger effect = lower value
[14] = S. cerevisiae deletion strains, locus YDR226W, strain ADK1, stronger effect = lower value
[15] = S. cerevisiae deletion strains, locus YDR477W, strain SNF1, stronger effect = lower value
[16] = S. cerevisiae deletion strains, locus YER123W, strain YCK3, stronger effect = lower value
[17] = S. cerevisiae deletion strains, locus YER133W, strain GLC7, stronger effect = lower value
[18] = S. cerevisiae deletion strains, locus YFL009W, strain cdc4, stronger effect = lower value
[19] = S. cerevisiae deletion strains, locus YFL029C, strain CAK1, stronger effect = lower value
[20] = S. cerevisiae deletion strains, locus YFR003C, strain YPI1, stronger effect = lower value
[21] = S. cerevisiae deletion strains, locus YFR019W, strain FAB1, stronger effect = lower value
[22] = S. cerevisiae deletion strains, locus YFR028C, strain CDC14, stronger effect = lower value
[23] = S. cerevisiae deletion strains, locus YGR040W, strain KSS1, stronger effect = lower value
[24] = S. cerevisiae deletion strains, locus YGR052W, strain FMP48, stronger effect = lower value
[25] = S. cerevisiae deletion strains, locus YGR092W, strain DBF2, stronger effect = lower value
[26] = S. cerevisiae deletion strains, locus YHR030C, strain SLT2, stronger effect = lower value
[27] = S. cerevisiae deletion strains, locus YHR079C, strain IRE1, stronger effect = lower value
[28] = S. cerevisiae deletion strains, locus YHR082C, strain KSP1, stronger effect = lower value
[29] = S. cerevisiae deletion strains, locus YHR205W, strain SCH9, stronger effect = lower value
[30] = S. cerevisiae deletion strains, locus YIL147C, strain SLN1, stronger effect = lower value
[31] = S. cerevisiae deletion strains, locus YJL095W, strain BCK1, stronger effect = lower value
[32] = S. cerevisiae deletion strains, locus YJL128C, strain PBS2, stronger effect = lower value
[33] = S. cerevisiae deletion strains, locus YJL157C, strain FAR1, stronger effect = lower value
[34] = S. cerevisiae deletion strains, locus YJR016C, strain ILV3, stronger effect = lower value
[35] = S. cerevisiae deletion strains, locus YJR066W, strain TOR1 (second series), stronger effect = lower value
[36] = S. cerevisiae deletion strains, locus YJR066W, strain TOR1, stronger effect = lower value
[37] = S. cerevisiae deletion strains, locus YKL048C, strain ELM1, stronger effect = lower value
[38] = S. cerevisiae deletion strains, locus YKL067W, strain YNK1, stronger effect = lower value
[39] = S. cerevisiae deletion strains, locus YKL101W, strain HSL1, stronger effect = lower value
[40] = S. cerevisiae deletion strains, locus YKL193C, strain SDS22, stronger effect = lower value
[41] = S. cerevisiae deletion strains, locus YKL203C, strain TOR2, stronger effect = lower value
[42] = S. cerevisiae deletion strains, locus YLR113W, strain HOG1, stronger effect = lower value
[43] = S. cerevisiae deletion strains, locus YLR133W, strain CKI1, stronger effect = lower value
[44] = S. cerevisiae deletion strains, locus YLR403W, strain SFP1, stronger effect = lower value
[45] = S. cerevisiae deletion strains, locus YML070W, strain DAK1, stronger effect = lower value
[46] = S. cerevisiae deletion strains, locus YMR001C, strain CDC5, stronger effect = lower value
[47] = S. cerevisiae deletion strains, locus YMR205C, strain PFK2 (second series), stronger effect = lower value
[48] = S. cerevisiae deletion strains, locus YMR277W, strain FCP1, stronger effect = lower value
[49] = S. cerevisiae deletion strains, locus YNL006W, strain LST8, stronger effect = lower value
[50] = S. cerevisiae deletion strains, locus YNL020C, strain ARK1, stronger effect = lower value
[51] = S. cerevisiae deletion strains, locus YNL161W, strain CBK1, stronger effect = lower value
[52] = S. cerevisiae deletion strains, locus YNL183C, strain NPR1, stronger effect = lower value
[53] = S. cerevisiae deletion strains, locus YNL207W, strain RIO2, stronger effect = lower value
[54] = S. cerevisiae deletion strains, locus YNL222W, strain SSU72, stronger effect = lower value
[55] = S. cerevisiae deletion strains, locus YNL307C, strain MCK1 (second series), stronger effect = lower value
[56] = S. cerevisiae deletion strains, locus YOL078W, strain AVO1, stronger effect = lower value
[57] = S. cerevisiae deletion strains, locus YOL136C, strain PFK27, stronger effect = lower value
[58] = S. cerevisiae deletion strains, locus YOR061W, strain CKA2, stronger effect = lower value
[59] = S. cerevisiae deletion strains, locus YOR119C, strain RIO1, stronger effect = lower value
[60] = S. cerevisiae deletion strains, locus YOR231W, strain MKK1, stronger effect = lower value
[61] = S. cerevisiae deletion strains, locus YOR329C, strain SCD5, stronger effect = lower value
[62] = S. cerevisiae deletion strains, locus YPL031C, strain PHO85, stronger effect = lower value
[63] = S. cerevisiae deletion strains, locus YPL153C, strain RAD53, stronger effect = lower value
[64] = S. cerevisiae deletion strains, locus YPL204W, strain HRR25, stronger effect = lower value
[65] = S. cerevisiae deletion strains, locus YPL209C, strain IPL1, stronger effect = lower value
[66] = S. cerevisiae deletion strains, locus YPL256C, strain CLN2, stronger effect = lower value
[67] = S. cerevisiae deletion strains, locus YPR025C, strain CCL1, stronger effect = lower value
[68] = S. cerevisiae deletion strains, locus YPR106W, strain ISR1, stronger effect = lower value
[69] = S. cerevisiae deletion strains, locus YPR111W, strain DBF20, stronger effect = lower value
[70] = S. cerevisiae deletion strains, strain NNK1, stronger effect = lower value
[71] = S. cerevisiae deletion strains, strain TSCII, stronger effect = lower value

Measured: normalized growth

CCOc1ccc(/C=C(\C)[N+](=O)[O-])cc1OC
inactive: [1] 0.976 | [2] 0.975 | [3] 0.97 | [4] 0.973 | [5] 0.971 | [6] 0.97 | [7] 0.973 | [9] 0.979 | [10] 0.991 | [12] 0.984 | [13] 0.978 | [14] 0.97 | [18] 0.98 | [19] 0.97 | [20] 0.978 | [22] 0.974 | [30] 0.973 | [32] 0.964 | [34] 0.985 | [40] 0.973 | [46] 0.967 | [48] 0.973 | [49] 0.976 | [51] 0.961 | [53] 0.977 | [54] 0.976 | [56] 0.98 | [61] 0.965 | [65] 0.968 | [67] 0.969 | [68] 0.972 | [69] 0.978 | [70] 0.975 | [71] 0.977
active: S. cerevisiae deletion strains, locus YAL013W, strain DEP1, stronger effect = lower value 0.525 | S. cerevisiae deletion strains, locus YBR229C, strain ROT2, stronger effect = lower value 0.25 | [8] 0.426 | S. cerevisiae deletion strains, locus YDL134C, strain PPH21, stronger effect = lower value 0.106 | [11] 0.471 | [15] 0.516 | S. cerevisiae deletion strains, locus YEL061C, strain CIN8, stronger effect = lower value 0.22 | [16] 0.232 | [17] 0.482 | [21] 0.284 | [23] 0.478 | [24] 0.382 | S. cerevisiae deletion strains, locus YGR078C, strain PAC10, stronger effect = lower value 0.437 | [25] 0.226 | [26] 0.0845 and 0.197 | [27] 0.313 | [28] 0.429 | S. cerevisiae deletion strains, locus YHR087W, strain rtc3, stronger effect = lower value 0.401 | [29] 0.57 | [31] 0.269 | [33] 0.46 | S. cerevisiae deletion strains, locus YJL187C, strain SWE1, stronger effect = lower value 0.434 | S. cerevisiae deletion strains, locus YJR043C, strain POL32, stronger effect = lower value 0.602 | [35] 0.126 | [36] 0.257 | S. cerevisiae deletion strains, locus YJR075W, strain HOC1, stronger effect = lower value 0.178 | [37] 0.534 | [38] 0.458 | [39] 0.393 | [41] 0.489 | S. cerevisiae deletion strains, locus YLR039C, strain RIC1, stronger effect = lower value 0.285 | S. cerevisiae deletion strains, locus YLR058C, strain SHM2 (second series), stronger effect = lower value 0.651 | S. cerevisiae deletion strains, locus YLR085C, strain ARP6, stronger effect = lower value 0.163 | [42] 0.203 | [43] 0.547 | S. cerevisiae deletion strains, locus YLR262C, strain YPT6, stronger effect = lower value 0.283 | [44] 0.497 | [45] 0.295 | S. cerevisiae deletion strains, locus YML094W, strain GIM5, stronger effect = lower value 0.145 | [47] 0.554 | S. cerevisiae deletion strains, locus YMR219W, strain ESC1, stronger effect = lower value 0.285 | S. cerevisiae deletion strains, locus YMR263W, strain SAP30, stronger effect = lower value 0.463 | [50] 0.528 | S. cerevisiae deletion strains, locus YNL153C, strain GIM3, stronger effect = lower value 0.171 | [52] 0.359 | S. cerevisiae deletion strains, locus YNL298W, strain CLA4 (second series), stronger effect = lower value 0.204 | [55] 0.364 | S. cerevisiae deletion strains, locus YNL322C, strain KRE1, stronger effect = lower value 0.873 | S. cerevisiae deletion strains, locus YNR030W, strain Alg12, stronger effect = lower value 0.0808 | S. cerevisiae deletion strains, locus YOL006C, strain TOP1, stronger effect = lower value 0.0719 | [57] 0.374 | [58] 0.571 | [59] 0.444 | [60] 0.289 | [62] 0.409 | S. cerevisiae deletion strains, locus YPL055C, strain LGE1, stronger effect = lower value 0.86 | [63] 0.318 | [64] 0.431 | S. cerevisiae deletion strains, locus YPL241C, strain CIN2, stronger effect = lower value 0.0938 | [66] 0.266 | S. cerevisiae deletion strains, locus YPR135W, strain CTF4, stronger effect = lower value 0.233 | S. cerevisiae strains, strain wild type, stronger effect = lower value 0.0825

C/C(=C\c1ccc2c(c1)OCO2)[N+](=O)[O-]
active: [1] 0.0944 | [2] 0.089 | [3] 0.0821 | [4] 0.0972 | [5] 0.096 | [6] 0.103 | [7] 0.108 | [8] 0.101 | [9] 0.107 | [10] 0.121 | [11] 0.0871 | [12] 0.302 | [13] 0.1 | [14] 0.112 | [15] 0.0948 | [16] 0.0987 | [17] 0.0948 | [18] 0.0975 | [19] 0.0944 | [20] 0.123 | [21] 0.0927 | [22] 0.108 | [23] 0.0949 | [24] 0.11 | [25] 0.0972 | [26] 0.107 | [27] 0.113 | [28] 0.12 | [29] 0.00121 | [30] 0.108 | [31] 0.107 | [32] 0.124 | [33] 0.084 | [34] 0.0841 | [35] 0.0942 | [36] 0.105 | [37] 0.106 | [38] 0.0865 | [39] 0.0966 | [40] 0.0838 | [41] 0.107 | [42] 0.126 | [43] 0.0901 | [44] -0.000823 | [45] 0.0897 | [46] 0.0887 | [47] 0.0868 | [48] 0.0888 | [49] 0.0816 | [50] 0.0897 | [51] 0.0823 | [52] 0.114 | [53] 0.091 | [54] 0.0831 | [55] 0.0968 | [56] 0.0833 | [57] 0.0926 | [58] 0.0859 | [59] 0.11 | [60] 0.108 | [61] 0.0841 | [62] 0.0922 | [63] 0.101 | [64] 0.0962 | [65] 0.0837 | [66] 0.128 | [67] 0.0836 | [68] 0.0862 | [69] 0.142 | [70] 0.0961 | [71] 0.0923
